# Bioassay records as filed in PubChem BioAssay.
# A selection: hits, their analogues and other compounds. The true share with any hit is near 0.74%.
# pAkt inh – blocks phosphorylation of Akt. AID 651550. Neuro2A IGF-stimulated pAkt S473 HTRF, 20 min; hits give low values. 0.32% of 360,000 active. activity change, % for hits at 50 µM; in the data active means activity change below about -80%; inconclusive means mostly about -51% to -80%; further: on the % scale 0 is the no-effect control and ±100 the full control effect
#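 Single-point screen (50 µM final compound) in Neuro2A cells stimulated 20 min with 6 nM IGF at 37 deg C. After lysis, Ser473-phosphorylated Akt read by HTRF (ex 330 nm, em 615/665 nm) as the 665/615 ratio.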
# LDHA block – blocks human lactate dehydrogenase A. P00338. purified LDHA, NADH/diaphorase-resazurin fluorescence; hits give low values. activity change, % (values are at about 110 or 230 µM). 0.15% of 480,000 active. AID 1347041; in the data active means activity change below about -30%; inconclusive means mostly about -25% to -30%;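 further: plate controls were DMSO wells for no effect and wells without enzyme for full effect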
#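 Remaining NADH was detected by diaphorase (0.133 mg/mL) converting 37 µM resazurin to fluorescent resorufin, read at 0 and 20 minutes. The preceding 5-minute room-temperature reaction used 2 nM LDHA, 0.2 mM sodium pyruvate and 0.06 mM NADH at pH 7.4.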
# GRP78 ERSR act – ER stress response induction in glioma; U87-MG GRP78 promoter luciferase reporter, 16 h; Potency, µM, without a hit: at the top dose activation, actives largely listed as activators; 0.02% of 420,000 active; further: potency means the concentration at half of the fitted maximal effect; series mostly up to about 76 µM; % of control where 0% means no effect; nearly all actives have a fitted effect of over 35% in size
#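 Stably transfected U87-MG human glioma cells carrying a GRP78-based luminescent sensor were seeded at 1000 cells/well, pin-dosed with compounds and incubated 16 h. Luciferase reagent was then added, and end-point luminescence was read after 10 min at room temperature.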
# Vif-A3F inh – blocks the Vif interaction with APOBEC3F; HeLa A3F-eYFP + Vif (tagged APOBEC3F with the HIV-1 protein that degrades it), YFP fluorescence increase; Potency, µM (doses to about 46.1 µM), for inactives: at the top dose activity, negative = active; 0.2% of 390,000 active; AID 602313; further: potency means the concentration at half of the fitted maximal effect; % of control where 0% means no effect; nearly all actives have a fitted effect of over 65% in size
#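 HeLa cells stably expressing Vif plus C-terminally eYFP-tagged A3F were seeded, incubated overnight at 37 deg C, dosed with compound, incubated overnight again at 37 deg C. Yellow fluorescence (Ex 488/Em 500-530) reported blocked Vif-mediated A3F-eYFP degradation.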
# Vif-APOBEC3G blk – inhibitors of Vif-APOBEC3G interaction. Q9HC16. HeLa A3G-eYFP + Vif (tagged APOBEC3G with the HIV-1 protein that degrades it), YFP fluorescence, overnight. Potency, µM (series often up to 46.1 µM), without a hit: at the top dose activity, negative = active, hits mostly inhibitors. 0.076% of 410,000 active. AID 602310; further: potency means the concentration at half of the fitted maximal effect; on the % scale 0 is the no-effect control and ±100 the full control effect; nearly all actives have a fitted effect of over 60% in size
# Target sequence (Q9HC16 whole entry, looked up): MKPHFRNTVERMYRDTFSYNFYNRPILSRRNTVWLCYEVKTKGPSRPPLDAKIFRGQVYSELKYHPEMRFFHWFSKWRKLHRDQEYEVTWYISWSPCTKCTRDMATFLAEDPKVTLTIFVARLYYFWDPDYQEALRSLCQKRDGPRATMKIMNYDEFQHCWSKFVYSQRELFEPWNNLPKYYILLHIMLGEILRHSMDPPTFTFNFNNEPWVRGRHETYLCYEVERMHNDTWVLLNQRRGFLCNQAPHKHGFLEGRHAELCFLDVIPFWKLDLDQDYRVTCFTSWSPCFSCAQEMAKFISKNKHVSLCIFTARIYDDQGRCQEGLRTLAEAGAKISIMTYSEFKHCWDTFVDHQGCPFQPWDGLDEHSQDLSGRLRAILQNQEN
#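 Read-out is eYFP fluorescence (Ex 488/Em 500-530) from Vif-expressing HeLa A3G-eYFP cells; more signal means A3G escaped Vif-mediated degradation. Cells plated overnight, compound pinned in, incubated overnight at 37 deg C.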
# PINK1 expr mod – PINK1 expression modulation. AID 624263. PINK1 immunofluorescence, high-content cytometry, 24 h. 0.2% of 410,000 active. Potency, µM (doses to about 76.6 µM), without a hit: at the highest dose activation (PINK1 increase), actives largely listed as activators; active means well fitted activation curve with a large enough effect; inconclusive means small, poorly fitted or top-dose-only effect; cell line not stated here; further: potency means the concentration at half of the fitted maximal effect; % of control where 0% means no effect; nearly all actives have a fitted effect of over 65% in size
#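 Compound titrations (5 concentrations, 24 h) on a stable cell line; DMSO and CCCP controls. Endpoint: fixed-cell PINK1 immunofluorescence with mitochondrial, cell and nuclear markers, scanned by microplate cytometer.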
# The depositor's hits bear a star; i = inactive; ? = inconclusive; . = no result given; ! = not active in a repeat; [ ] = remark or other dose. Unless noted, the call rests on the fitted dose curve; in most records, active means well fitted curve in the direction sought with a large enough effect; inconclusive means small, poorly fitted or top-dose-only effect, or another doubt; inactive means no such curve, though single readings can be large; an effect the other way counts as inactive or inconclusive.
SMILES,pAkt inh,LDHA block,GRP78 ERSR act,Vif-A3F inh,Vif-APOBEC3G blk,PINK1 expr mod
Cc1cc2c(c(SCC(N)=O)n1)C(=O)OC2,i,-6,-3%,-21%,-2%,1%
COc1ccccc1NC(=O)/C(C#N)=C/C=C/c1ccco1,i,19,-4%,?,?,2.8µM*
Cc1cccc2c1NC1(CCCC1)CC2C (stereo not drawn),i,-2,-2%,-5%,1%,45µM*
CCCCc1c(C)[nH]n(-c2nc(C)c(C(=O)Nc3cccc(OC)c3)s2)c1=O,.,-36*,.,.,.,.
Cc1cc(NC(=O)CSc2nnc(COc3ccccc3)o2)no1,-127%*,2,-1%,-9%,2%,-1%
O=C(CSc1nc2ccccc2o1)Nc1ccc(N2CCOCC2)cc1,-94%*,-7,1%,-8%,-3%,4%[38.3 µM]
CC(=O)N1C=Cc2ccccc2C1CC(=O)Nc1cccc(S(=O)(=O)N2CCCCCC2)c1 (stereo not drawn),.,-7,.,.,.,.
COc1ccccc1NC(=O)c1oc2ccccc2c1NC(=O)c1cccc(OC)c1OC,.,2,-3%,-12%,5.6µM*,5%
COc1cc(OC)cc(C(=O)NCCCN2CCOCC2)c1,-120%*,-7,-4%,-9%,-8%,0%
COc1cccc(C(=O)OCCN2C(=O)c3ccccc3C2=O)c1OC,i,-5,0%,-2%,1%,-2%
N#C/C(=C/c1ccc(N2CCOCC2)o1)c1ccc(Cl)cc1,i,14,?,?,7.1µM*,13µM*
CC(OC(=O)CN(C)S(=O)(=O)c1ccc(Cl)cc1)C(=O)Nc1ncc(Cl)cc1Cl (stereo not drawn),i,-3,-5%,-4%,1%,5%[38.3 µM]
OC(CN1C2=NCCCN2c2ccccc21)c1ccc2c(c1)OCO2 (stereo not drawn),-101%*,0,-3%,-16%,-4%,0%
CCCCCN1CC(=O)N2Cc3[nH]c4ccccc4c3C[C@H]2C1=O,i,-8,-4%,-7%,1%,0%
C/C(=N\NC(=O)C(C)n1nc(C)c([N+](=O)[O-])c1C)c1ccccc1O (stereo not drawn),i,-5,-3%,5.6µM*,-2%,-1%
O=c1[nH]c(NCc2ccco2)nnc1Cc1ccccc1Cl,i,-16,-5%,.,13µM*,9%
O=C(O)c1cc([N+](=O)[O-])ccc1NCCCc1ccccc1,.,-5,28µM*!,-2%,-4%,2%
CCCc1[nH]nc2c1C1(C(=O)N(CC)c3ccccc31)C(C#N)=C(N)O2 (stereo not drawn),-110%*,-3,-3%,-1%,2%,14%[38.3 µM]
CCCN(CCC)c1nc(-c2ccccn2)nc2ccccc12,i,3,-6%,-4%,5%,?
N#CC1=C(S)N(c2ccc(F)cc2)C2(CCCCC2)NC1=O,i,-7,-2%,11µM*,9%,3%
COc1ccc(CN2CCC(N3CC(C)OC(C)C3)CC2)c(OC)c1 (stereo not drawn),i,-32*,-6%,8%,2%,-2%
Cc1ccc2c(CN3C(=O)c4ccccc4S3(=O)=O)cc(=O)oc2c1,.,9,.,.,.,.
CCC[n+]1c(/C=C/c2c(OC)cc(OC)cc2OC)ccc2ccccc21,.,-3,-8%,.,?,?
Cc1ccc2oc(/N=C(\N)NC(=O)C(C)(C)C)nc2c1,i,-6,-14%,22µM*,4%,4%
CC1CCN(S(=O)(=O)c2ccc(NC(=O)CN3CCN(C)CC3)cc2)CC1,i,-41*,-3%,0%,-6%,11%[38.3 µM]
O=C(OCCOc1cccc(Cl)c1)c1ccccc1C(=O)c1ccccc1,.,7,.,.,.,.
c1ccc(CN2C3=NCCN3c3ccccc32)cc1,i,-8,-4%,-10%,-1%,0%
